In the library only some 6.3% were active in any assay of this set; here they are far more common.
tim10-1 inh: growth inhibitors of tim10-1 mutant yeast, primary screen, luminescence, uHTS; S. cerevisiae tim10-1 ts strain growth, BacTiter-Glo, 24 h; 330,000 compounds, 2.2% hits; inhibition, % at 20 µM;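 active means inhibition of at least 40%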;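 further: mutant grown at 25 °C; 0% = DMSO wells with yeast and 100% = wells holding no yeast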
Mdm2-MdmX inh: inhibitors of human Mdm2-MdmX association, primary screen, cell-based, luminescence, split luciferase, SaOS-2, uHTS; Protein Mdm4 (Homo sapiens) + E3 ubiquitin-protein ligase Mdm2 (Homo sapiens), …; SaOS-2 split-luciferase Mdm2/MdmX complementation; inhibition, % at 8 µM; 330,000 compounds, 3% hits; AID 485346, 2010;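 active means inhibition of at least 50% at 8 µM in the primary screen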
MPTP inh: mitochondrial permeability transition pore inhibitors, primary screen, biochemical, isolated mouse mitochondria, absorbance. Ca2+ swelling absorbance, 30 min. inhibition, % at 10 µM. 360,000 compounds, 1.4% hits. AID 602449, 2012;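 active means inhibition of 50% or more, scaled per plate between neutral and stimulator controls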;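 further: 0% = DMSO wells given calcium and 100% = 1 mM EGTA wells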
tim23-1 inh: growth inhibitors of tim23-1 mutant yeast, primary screen, luminescence, uHTS; S. cerevisiae tim23-1 growth, BacTiter-Glo luminescence, 24 h; inhibition, % at 20 µM; 330,000 compounds, 1.3% hits; AID 463212, 2010;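 active means growth inhibition of the mutant yeast at or above 50%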;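 further: temperature-sensitive mutant grown at 25 °C; plate controls were DMSO-treated mutant yeast for no effect and medium wells lacking yeast for full effect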
TIM10 inh: growth inhibitors of isogenic TIM10 control yeast, primary screen, counter-screen for tim10-1 yeast inhibitor project, luminescence, uHTS. S. cerevisiae TIM10 strain growth, BacTiter-Glo luminescence, 24 h. 330,000 compounds, 1.4% hits. inhibition, % at 10 µM;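 active means inhibition of 40% or more at the single tested concentration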;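 further: wild-type TIM10 isogenic control strain grown at permissive 25 °C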
tim10-1 conf: growth inhibitors of tim10-1 mutant yeast, confirmation, single concentration, luminescence, S. cerevisiae; shares compounds with tim10-1 inh; S. cerevisiae tim10-1 ts strain growth, BacTiter-Glo, 24 h; inhibition, % at 20 µM; 7,400 compounds, 56% hits;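 active means inhibition of yeast growth at or above a set limit in either of two repeat tests at 20 µM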;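 further: tim10-1 mutant grown at permissive 25 °C to find synthetic lethal compounds; 0% = DMSO yeast wells and 100% = medium wells without yeast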
Active calls of the source: *; / = no result shown.

SMILES	tim10-1 inh	Mdm2-MdmX inh	MPTP inh	tim23-1 inh	TIM10 inh	tim10-1 conf
CCc1nnc(NC(=O)CCc2nc(C3=CCN(C)CC3)no2)s1	8	15	-1	17	-4	/
O=C1/C(=C/c2ccc3c(c2)OCO3)N2CCC1CC2	21	0	-1	25	23	/
COc1ccc2nc(NC(=O)CCc3nc(C4=CCN(C)CC4)no3)sc2c1	43*	35	1	12	-1	13
CC(C(=O)Nc1ccc(Br)cc1C(=O)c1ccccc1)N1CCOCC1 (stereo unspecified)	41*	1	1	13	27	25
Cn1c(O)c(C(c2ccncc2)c2c(O)n(C)c(=S)n(C)c2=O)c(=O)n(C)c1=S	42*	15	-1	11	-17	14
COC(=O)C1=Nc2ccccc2/C1=C\c1c(O)n(-c2ccc(Br)cc2)c(=O)[nH]c1=O	/	/	14	/	/	/
Cc1nn(C)cc1/C=C1/CC2C3CC=C4CC(O)CCC4(C)C3CCC2(C)C1=O (stereo unspecified)	-10	35	-2	3	-3	/
Cc1cccnc1-n1c(CN2C(=O)c3ccccc3C2=O)nc2ccccc2c1=O	51*	18	-2	32	20	30*
O=C1NC(=O)N(CCc2ccc(F)cc2)C(=O)/C1=C/c1cccs1	52*	5	-2	44	1	-6
CCn1c(O)c(N=Nc2cccc(S(=O)(=O)N3CCOCC3)c2)c(=O)n(CC)c1=S	3	44	2	8	0	/
CC(C)C(O)(C(=O)OCC1=CCN2CCC(O)C12)C(C)O (stereo unspecified)	/	/	0	/	/	/
COc1ccc(OC(=O)N(C)C[C@@H]2OCc3cnnn3CCCC(=O)N([C@@H](C)CO)C[C@@H]2C)cc1	/	/	0	/	/	/
CCCCn1c(O)c(C(CC)=Nc2ccc(OC)cc2OC)c(=O)[nH]c1=O	41*	-2	9	35	21	16
COc1cccc(C2CCN(CC(=O)Nc3cc(Cl)ccc3OC)CC2O)c1 (stereo unspecified)	41*	1	1	25	2	4
N[C@@H](Cc1c[nH]c2ccccc12)c1nnc(SCc2ccccc2)o1	43*	18	0	38	33	47*
O=C(CCN1CCOCC1)NCC(=O)Nc1ccc(Br)cc1C(=O)c1ccccc1	-4	-16	0	18	9	/
CC(C)=CCSc1nnc([C@@H](N)Cc2c[nH]c3ccccc23)o1	45*	7	-2	33	9	32*
CCOP(=O)(CCP(=O)(OCC)OCC)OCC.C[CH2][Sn]([Cl])([Cl])[CH2]C	/	/	-1	/	/	/
C=C(C)CSc1nnc([C@@H](N)Cc2c[nH]c3ccccc23)o1	42*	-5	2	33	26	56*
O=C1CC(N2CC=C(c3ccc(F)cc3)CC2)C(=O)N1c1ccc(F)cc1 (stereo unspecified)	43*	-16	0	40	20	26
CN(C)C(=O)Oc1ccc2c(=O)c(Oc3ccccc3Br)coc2c1	46*	-4	1	29	15	13
Brc1ccc2[nH]cc(/C=N/N3CCCCC3)c2c1	42*	7	2	47	18	22
CCCCCn1c(=O)c(C(=O)Nc2ncccc2C)c(O)c2ccccc21	-21	18	12	-5	-15	/
Cc1ccccc1NC(=O)N1Cc2ccccc2-n2nncc2C1	/	/	1	/	/	/
C[C@H]1CN([C@@H](C)CO)C(=O)CCCn2nncc2CO[C@H]1CN(C)C(=O)Oc1ccc2ccccc2c1	/	/	0	/	/	/
O=S(=O)(c1ccc(Cl)cc1)N1Cc2cc(Br)ccc2-n2nncc2C1	/	/	0	/	/	/
CCCNC(=O)c1c(N)n(CC2CCCO2)c2nc3ccccc3nc12 (stereo unspecified)	45*	22	-1	31	26	14
CCCCCN1C(=O)c2ccccc2[C@@]2(C(=O)OCC)Cc3cc(OC)ccc3[C@@H]12	/	/	-3	/	/	/
O=C1/C(=C\c2cc3c(cc2Br)OCO3)N2CCC1CC2	53*	-5	0	48	28	38*
